Screens: PubChem BioAssay, National Center for Advancing Translational Sciences (NCATS)
SMN2 splice up = SMN2 splice variant enhancement; HEK293 SMN2-luciferase splicing reporter, luminescence, 30-36 h; Potency, µM (series often up to 46.1 µM), inactives show at the top dose activity change, positive = activation, most hits filed as activators; actives 2.8% (n = 210,000); also: % of control where 0% means no effect; nearly all actives have a fitted effect of over 55% in size
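HEK293 cells carry an SMN2 minigene-luciferase reporter in which exon 7 inclusion puts luciferase in frame. Cells were seeded at 2000 cells/well, attached for 10-12 hours, then exposed to compounds for 30-36 hours at 37C before ONE-Glo luminescence.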
ELG1 genotox = genotoxicity induction in ELG1-luciferase HEK293T cells | HEK293T ELG1-luciferase reporter, luminescence, 16 h | Potency, µM (titrated, usually from 46 µM), without a hit: at the top dose activity change, positive = activation, most hits filed as activators | actives 1.3% (n = 330,000); also: % of control where 0% means no effect; nearly all actives have a fitted effect of over 60% in size
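Reporter readout depends on ELG1 protein level, which increases with genetic stress. After 16 hr compound exposure at 37 °C, luciferase activity was quantified using ONE-Glo.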
FLuc counter = inhibits or activates purified firefly luciferase, miR-21 counter-screen; P08659; purified FLuc, Km substrates, luminescence inhibition; Potency, µM (highest dose often 57.5 µM), for the others: at the top dose activity change, negative = inhibition, most hits filed as inhibitors; actives 6.9% (n = 360,000);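 also: plate controls were vehicle for no effect and reference inhibitor for full effect; nearly all actives have a fitted effect of over 55% in size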
Target sequence (P08659 whole entry, looked up): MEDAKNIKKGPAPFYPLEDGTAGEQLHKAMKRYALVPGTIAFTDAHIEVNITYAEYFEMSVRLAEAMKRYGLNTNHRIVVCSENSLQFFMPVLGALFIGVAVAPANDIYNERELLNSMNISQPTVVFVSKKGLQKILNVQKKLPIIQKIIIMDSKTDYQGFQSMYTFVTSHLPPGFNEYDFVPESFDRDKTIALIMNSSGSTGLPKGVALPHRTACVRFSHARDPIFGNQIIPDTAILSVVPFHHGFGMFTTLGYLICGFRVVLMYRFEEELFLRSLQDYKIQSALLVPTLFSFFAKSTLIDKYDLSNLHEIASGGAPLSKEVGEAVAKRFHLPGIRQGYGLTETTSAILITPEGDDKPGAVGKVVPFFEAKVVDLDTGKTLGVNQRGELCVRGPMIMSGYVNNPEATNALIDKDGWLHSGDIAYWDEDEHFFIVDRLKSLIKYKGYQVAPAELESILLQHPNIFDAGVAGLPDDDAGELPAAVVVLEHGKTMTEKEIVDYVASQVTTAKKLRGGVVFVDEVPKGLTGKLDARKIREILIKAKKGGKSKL
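Purified P. pyralis luciferase, 10 nM final, with Km-level 10 uM D-luciferin and 10 uM ATP in 50 mM Tris acetate pH 7.5, 10 mM Mg acetate, 0.01% Tween-20, 0.05% BSA; 6-point qHTS titration about 60 µM downward; luminescence read.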
NPC1 prom act = NPC1 promoter activation; Huh7 NPC1 promoter luciferase reporter, 24 h; Potency, µM (doses to about 9.22 µM), for inactives: at the highest dose activation, actives largely listed as activators; actives 2.4% (n = 320,000); AID 485313; also: % of control where 0% means no effect; nearly all actives have a fitted effect of over 60% in size
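Quantitative HTS used a cell-based reporter: Huh7 cells stably bearing the NPC1 promoter upstream of luciferase were treated with compounds for 24 h, and promoter activation was read as luminescence.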
Luc counter = Kinase-Glo luciferase inhibition (counter-screen); Q27757; Potency, µM (doses to about 38.3 µM), without a hit: top-dose activity change, negative = inhibition, usual class: inhibitors; actives 0.28% (n = 200,000); Kinase-Glo luciferase, ATP luminescence, 8 min; AID 1379; also: % is scaled to controls: 0 for no effect and ±100 for the full control effect; nearly all actives have a fitted effect of over 60% in size
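Substrate mix (final 50 mM imidazole pH 7.2, 50 mM KCl, 7 mM MgCl2, 10 uM ATP, 0.01% Tween 20, 0.05% BSA) plus pin-tool compound, then Kinase-Glo detection mix; 8 min ambient, luminescence read.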
Rab9 prom act = activates the Rab9 promoter; Potency, µM (titrated, usually from 9.22 µM), for the others: at the top dose activation, negative = inhibition, hits mostly activators; Huh7 Rab9 promoter-luciferase reporter, luminescence, 24 h; AID 485297; actives 2.8% (n = 320,000); also: % of control where 0% means no effect; nearly all actives have a fitted effect of over 60% in size
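Using Huh7 cells stably transfected with Rab9 promoter–luciferase, compounds were incubated 24 h at 37 °C, 5% CO2; luciferase luminescence was read 10 min after reagent addition.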
Starred values were filed as active, the others as inactive; ? = inconclusive; nt = no result shown; [ ] = dose if it differs, or a comment. Rows were chosen to be rich in hits. Some 7.4% of all compounds tested hit in one or more screens of this group. Calls follow the shape of the dose curve; as a rule, active = well fitted curve in the direction sought with a large enough effect; inconclusive = small, poorly fitted or top-dose-only effect, or another doubt; inactive = no such curve, though single readings can be large; an effect the other way counts as inactive or inconclusive. Potency is read from the fitted curve at half-maximal effect.

SMILES	SMN2 splice up	ELG1 genotox	FLuc counter	NPC1 prom act	Luc counter	Rab9 prom act
O=C(COC(=O)c1ccco1)NCc1ccc(Cl)cc1Cl	nt	0%	nt	nt	nt	nt
O=C(Nc1ccc(Cl)cc1)C1=Cc2ccccc2OC1	22µM*	1.5µM*	1.9µM*	3.2µM*	1%	0.56µM*
COc1cccc(Sc2nc(-c3ccccc3)ncc2S(C)(=O)=O)c1	nt	1%	17µM*	-4%	nt	-2%
CCC(=O)Nc1ccc(C(=O)Nc2ccc3c(c2)OCO3)cc1	2%	11%	?	18%	-4%	14%
COc1ccc(S(=O)(=O)c2cnc(SCC(=O)Nc3cc(F)ccc3C)[nH]c2=O)cc1Cl	-8%	nt	9.5µM*	nt	nt	nt
NC(=O)COC(=O)[C@H](Cc1c[nH]c2ccccc12)NC(=O)c1ccc(F)cc1	nt	-2%	24µM*	-4%	nt	3%
COc1cccc(-c2cc(C(=O)N3CCN(C(c4ccccc4)c4ccccc4)CC3)no2)c1	-10%	-9%	1%	-7%	1%	-4%
Cc1ccc(NC(=O)CCCC2CCCCC2)c(O)c1	nt	?	8.5µM*	?	nt	?
O=C(COC(=O)C1CCC1)NCc1ccccc1Cl	6%	0%	24µM*	-3%	-5%	9%
Cc1ccc(-c2nnc(-c3cccnc3)o2)cc1	nt	21µM*	12µM*	2.8µM*	nt	?
Cc1nn(-c2ccccc2)c(OC(=O)c2ccc(Br)cc2)c1S(=O)(=O)c1ccccc1	-1%	nt	?	nt	nt	nt
c1ccc(-c2noc(CC3CCCCC3)n2)nc1	nt	?	9.5µM*	3.5µM*	-3%	1.1µM*
Cc1nc2ccc(NC(=O)COc3ccccc3)cc2s1	10%	16%	?	3%	0%	18%
Cc1ccc(NC(=O)c2snc3ccc(Cl)cc23)cc1C	11µM*	18%	12µM*	9%	0%	?
Nn1c(COc2ccc(Cl)cc2)nc2ccccc2c1=O	14µM*	?	?	?	0%	?
O=C(NCCc1ccccc1)c1cc(-c2ccccc2)nc2n[nH]c(-c3ccccc3)c12	23%	nt	-16%	nt	nt	nt
CN(C)/N=C1\CCS(=O)(=O)c2sccc21	-2%	0%	4%	-3%	0%	-4%
CCn1c(SCC(=O)Nc2ccc3c(c2)OCO3)nnc1C1CC1	nt	-1%	-12%	-5%	nt	-4%
COc1ccc(OC)c(-c2csc(NC(=O)c3ccc4c(c3)OCO4)n2)c1	?	-3%	4.8µM*	17%	1%	4%
CCC(=O)Nc1ccc(C(=O)c2ccccc2)cc1	6%	6%	?	12%	2%	?
Cc1nnc(SCC(=O)NCc2ccc(N(C)C)cc2)c2nn(-c3ccccc3)c(C)c12	nt	nt	-17%	nt	nt	nt
CCN(CC)CCN1C(=O)C(=O)/C(=C(/O)c2cnn(-c3ccccc3)c2C)C1c1ccc(C)o1 (stereo not given)	7%	?	?	30%	-4%	?
COC(=O)c1ccccc1NC(=O)NCCc1c(C)nn(C)c1C	nt	nt	-8%	nt	nt	nt
O=C(Cn1c(=O)nc(-c2ccccc2)c2cc(Cl)ccc21)NCCCc1ccccc1	-6%	nt	-17%	nt	nt	nt
CCCn1c(-c2ccc(F)cc2)nc2c(NCCCCN(C)C)nc(C)nc21	-2%	nt	nt	nt	0%	nt
SMILES	SMN2 splice up	ELG1 genotox	FLuc counter	NPC1 prom act	Luc counter	Rab9 prom act
Cc1cccn2c(=O)c(C(=O)NCc3ccccc3Cl)c(O)nc12	-1%	nt	-3%	nt	nt	nt
Cc1ccc(-c2nc3scc(CCNC(=O)Cc4ccc(Cl)cc4)n3n2)cc1	nt	nt	4%	nt	nt	nt
CC(=O)CCSc1nnc(-c2cccc(S(=O)(=O)N3CCOCC3)c2)o1	nt	1%	5%	2%	nt	2%
CC(C)Oc1cccc(C(=O)C2CCCN(C(=O)CCc3cnn(C)c3)C2)c1 (stereo not given)	nt	?	?	?	nt	3.5µM*
COc1ccc(Cl)cc1NC(=O)C1CCN(S(=O)(=O)c2ccc(F)cc2)CC1	-5%	nt	-9%	nt	nt	nt
Cc1ccc2nc(-c3ccc(N4C(=O)CC(N5CCC(C(N)=O)CC5)C4=O)cc3)sc2c1 (stereo not given)	11%	?	2.7µM*	5%	1%	1%
O=C(Nc1ccc2c(c1)CCC2)c1ccccc1Br	nt	2.3µM*	4.8µM*	1.6µM*	-6%	1.6µM*
Cc1ccc(S(=O)(=O)N(C)C)cc1NC(=O)COC(=O)/C=C/c1ccc2ccccc2n1	nt	-3%	8.5µM*	23%	nt	19%
CCOC(=O)c1ccc(NC(=O)CSc2cn(CC(=O)N3CCCC3)c3ccccc23)cc1	nt	nt	-10%	nt	nt	nt
O=C(NC1CCSc2ccccc21)c1ccccc1Br (stereo not given)	nt	-4%	17µM*	?	nt	29%
Cc1[nH]c2ccccc2c1C(=O)CSC(=S)N1CCOCC1	nt	10%	21µM*	21%	nt	?
CCOC(=O)c1c(-c2ccccc2)oc2ccc(OCc3ccc(C)cc3)cc12	-4%	nt	-3%	nt	nt	nt
COc1ccc(Nc2nc(-c3cccnc3)cs2)c(OC)c1	nt	1%	21µM*	3.5µM*	nt	?
O=C(Nc1ccc2c(c1)OCO2)c1ccc(N2CCCC2)c([N+](=O)[O-])c1	24%	3%	19µM*	14%	1%	-1%
O=C(O)COCC(=O)Nc1ccc2c(c1)oc1ccccc12	nt	1%	17µM*	-2%	nt	0%
COc1ccc(NC(=O)CSc2ccccc2)c([N+](=O)[O-])c1	?	?	27µM*	?	0%	?
Cc1ccc(/C=C/C(=O)c2ccc(O)cc2)cc1	nt	17%	2.1µM*	19%	nt	?
O=C(O)c1ccc(/C=C2\CCCc3c2nc2ccccc2c3C(=O)O)cc1	nt	-2%	2%	-41%	nt	0%
Cc1ccc(CNC(=O)c2c(C)oc3nc(C)nc(N4CCOCC4)c23)cc1	nt	nt	4%	nt	nt	nt
CC(=O)Nc1ccc(NC(=O)COc2ccc(Cl)cc2Cl)cc1	nt	1%	7%	26%	nt	0%
CCOC(=O)c1cc(S(=O)(=O)N2CCN(c3ccc(C(C)=O)cc3)CC2)[nH]n1	nt	nt	-16%	nt	nt	nt
COc1ccc(C(=O)n2c(N)nc3ccccc32)cc1OC	nt	?	19µM*	2.8µM*	nt	2.5µM*
COc1cccc(NC(=O)C(=O)NCc2ccncc2)c1	13µM*	?	19µM*	2%	-16%	?
COC(=O)c1c(NC(=O)c2ccoc2C)sc2c1CCC2	-2%	11%	1%	-2%	-4%	2%
CCc1ccn2cc(-c3ccc4c(c3)OCO4)nc2c1	nt	0.18µM*	0.06µM*	?	nt	?
